This passage reports inhibition results from PubChem BioAssay AID2751 (The Scripps Research Institute Molecular Screening Center, 2010).

In all, about 320,000 compounds went through this assay and about 2,200 (0.69%) were called active. This is one part of a sample in which actives are shown more often than they occur. A number with no mark means an inactive call. Rule as the data show it: active = inhibition above about 43%; inactive = the rest.

This assay deals with Prolyl endopeptidase-like (Homo sapiens) (UniProt Q4J6C6). The assay can be described thus: human PREPL activity-probe blockers – biochemical, fluorescence polarization, primary screen (AID 2751).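 Also: 0% = enzyme with DMSO and 100% = wells lacking enzyme.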 To be noted: recombinant PREPL, fluorescence polarization activity-based probe; at 5.96 µM; hits give high values.
Prolyl endopeptidase-like (Homo sapiens), sequence (Q4J6C6 whole entry, looked up): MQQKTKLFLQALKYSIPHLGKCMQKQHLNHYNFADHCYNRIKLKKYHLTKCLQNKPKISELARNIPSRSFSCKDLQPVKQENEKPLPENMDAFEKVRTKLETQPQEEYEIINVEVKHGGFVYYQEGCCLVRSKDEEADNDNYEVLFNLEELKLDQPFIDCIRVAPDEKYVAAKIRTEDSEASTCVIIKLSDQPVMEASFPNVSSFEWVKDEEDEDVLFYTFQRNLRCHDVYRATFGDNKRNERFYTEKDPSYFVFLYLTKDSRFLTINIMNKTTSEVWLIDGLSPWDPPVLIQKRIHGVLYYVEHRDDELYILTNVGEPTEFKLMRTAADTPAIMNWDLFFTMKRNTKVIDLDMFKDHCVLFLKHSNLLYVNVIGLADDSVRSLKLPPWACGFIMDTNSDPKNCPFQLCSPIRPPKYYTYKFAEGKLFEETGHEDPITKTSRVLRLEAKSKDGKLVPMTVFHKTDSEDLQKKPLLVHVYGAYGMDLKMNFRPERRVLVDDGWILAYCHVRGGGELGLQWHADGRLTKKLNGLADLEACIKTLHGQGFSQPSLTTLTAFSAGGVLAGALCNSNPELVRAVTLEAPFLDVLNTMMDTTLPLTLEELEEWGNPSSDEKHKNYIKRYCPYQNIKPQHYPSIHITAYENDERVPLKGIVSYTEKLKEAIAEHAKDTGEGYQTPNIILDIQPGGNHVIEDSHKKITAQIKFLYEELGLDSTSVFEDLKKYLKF
As a reminder, the inhibition is the relative decrease from the control value, in per cent. For the compound `OC(COc1ccc(F)cc1Cl)CN1CCc2ccccc2C1` (configuration not stated), the inhibition is 3.81%.

In the case of `CC1=CC(C)(C)NC(=S)N1c1ccccc1`, the inhibition was 0.44%.

For the compound `CC(C)c1ccc(S(=O)(=O)N2CCN(C(C)C(=O)NC3CCCC3)CC2)cc1` (configuration not stated), the inhibition was 5.61%.

For `Cc1ccc(OCC(=O)Nc2ccc(N3CCN(C(=O)c4ccco4)CC3)cc2)c(C)c1`, the inhibition was 55% (active).

As for `CCN1C(=O)/C(=C\N2CCN(c3ccccc3)CC2)SC1=S`, the inhibition is 49.4% (active).

Regarding `COc1c(O)ccc2c1CN1CCc3cc4c(cc3C1C2)OCO4` (configuration not stated), the inhibition was 16.4%.

Consider `CCC(=O)N1c2ccc(S(=O)(=O)NCc3ccco3)cc2CC1C` (configuration not stated), for which the inhibition was -3.18%.

On to `O=C1c2cccc3cccc(c23)C(=O)N1CCCCCc1n[nH]c(=S)o1`, for which the inhibition was 1.95%.

For `CCc1ccc(S(=O)(=O)Nc2ccc(C)c(NS(C)(=O)=O)c2)cc1`, the inhibition was -2.02%.

On to `CC(C)Cc1nc(N2CCOCC2)c(C#N)c2c1CCC2`, for which the inhibition was 2.59%.

`CCOC(=O)N1CCN(S(=O)(=O)c2ccc(-n3cnnn3)cc2)CC1`: the inhibition was -0.87%.

On to `Oc1ccc2ccccc2c1N=Nc1nccs1`, for which the inhibition was 50.7% (active).

On to `COCCNC(=O)Nc1ccc2nc(-c3ccco3)c(-c3ccco3)nc2c1`, for which the inhibition is 39.5%.

On to `O=C(Nc1c2c(nn1-c1ccccc1)CS(=O)(=O)C2)C1CCCC1`, for which the inhibition was 11.5%.

On to `O=C(CNC(=O)c1ccc(F)cc1)c1ccccc1`, for which the inhibition was -2.4%.

Turning to `N#C/C(=C/c1ccc(N2CCCCC2)o1)C(=O)NCCc1c[nH]c2ccccc12`, the inhibition was 80.7% (active).

In the case of `CCC(CO)Oc1cc(NCc2ccccc2)c2ncn(C3CCCC3)c2c1` (configuration not stated), the inhibition is 43.8% (active).

`CCC/C(C)=N\Nc1nc2c(c(=O)n(C)c(=O)n2C)n1C`: the inhibition was 11.5%.

For `CC(CC(=O)N1CCN(c2ccccc2)CC1)c1ccccc1` (configuration not stated), the inhibition is -0.94%.

As to `CCOC(=O)c1cnc(Nc2nc3ccccc3o2)nc1CSC(=S)N1CCCCC1`, the inhibition is -5.51%.

With `C=C1C2C[C@H](O)C(C)(C)[C@@]2(O)[C@H](O)C[C@]23C[C@@](C)(O)[C@H](CC[C@H]12)[C@H]3O` (some centres not stated), the inhibition was -4.1%.

Consider `O=C(c1cccc(C(=O)N2CCN(c3ccc(F)cc3)CC2)c1)N1CCN(c2ccc(F)cc2)CC1`, for which the inhibition is 62.3% (active).

Take `Cc1ccc(Nc2nc(Cl)c(C=O)s2)cc1`: the inhibition is -3.94%.

As to `COc1ccccc1CNC(=O)CSc1nc(=O)n(Cc2ccncc2)c2c1CCC2`, the inhibition is 2.55%.

Take `O=C(c1ccco1)N1CCN(C(=O)C2CCCN(S(=O)(=O)c3cccc4nsnc34)C2)CC1` (configuration not stated): the inhibition was -5.71%.

For `CCC(=O)N1CCN(c2ccccc2NC(=O)COc2cccc(C)c2C)CC1`, the inhibition is 12.6%.

Turning to `Cc1cccnc1NC(=O)c1cccc(S(=O)(=O)N2CCN(c3ccc(F)cc3)CC2)c1`, the inhibition was -7.81%.

On to `Cc1nc([N+](=O)[O-])nn1C12CC3CC(CC(Br)(C3)C1)C2`, for which the inhibition was 45.5% (active).

Consider `COc1ccc(C2NC(=O)C(=O)/C2=C(\O)c2ccc(Cl)cc2)cc1OC` (configuration not stated), for which the inhibition was 2.96%.

Take `CCc1nc2ccc(C(=O)N3CCN(c4cccc(Cl)c4)CC3)cc2nc1CC`: the inhibition is -11.3%.

On to `Nc1ccc(C(=O)Nc2ccccc2N)cc1`, for which the inhibition was -1.77%.

On to `O=C(CCN1C(=O)COc2ccccc21)NCCCN1CCN(c2ccc(F)cc2)CC1`, for which the inhibition is 35.5%.

Turning to `O=C(NC1CCCC1)C(=O)c1c[nH]c2ccccc12`, the inhibition is 9.2%.

Regarding `CCOc1ccc2nc(N3CCCN(C(=O)Nc4ccccc4C)CC3)c(C#N)cc2c1`, the inhibition is 43.6% (active).

In the case of `CC1(C)CC[C@@]2(C(=O)O)C(C1)C1=CCC3[C@@]4(C)CC[C@H](O)C(C)(C)C4CC[C@@]3(C)[C@]1(C)C[C@H]2O` (some centres not stated), the inhibition is 21.2%.

Consider `C#CCOCCOCCOCCNc1nc(N2CCN(C(=O)CCCCCCCCCCNC(=O)[C@H](CCCCN)n3cc(C)nn3)CC2)nc(N2CCN(C(=O)CCCCCCCCCCNC(=O)[C@H](CO)n3cc(CCCSC)nn3)CC2)n1`, for which the inhibition is 35.2%.

Turning to `O=C(c1cncc(Br)c1)N1CCN(c2ccc([N+](=O)[O-])cc2)CC1`, the inhibition was 17.6%.

With `O=C(Cn1cnc2ccccc2c1=O)NNC(=O)c1ccccc1F`, the inhibition is 9.97%.

As for `O=C(COC(=O)c1ccc(Cl)nc1)NCc1ccc2c(c1)OCO2`, the inhibition is 8.45%.

Regarding `CC(NC(=O)COC(=O)Cn1cc(C(F)(F)F)ccc1=O)c1ccccc1` (configuration not stated), the inhibition is 4.36%.

Turning to `CCN(C[C@H]1N[C@@](CC)(C(=O)OC)[C@H]2C(=O)N(Cc3ccccc3)C(=O)[C@@H]12)S(=O)(=O)c1ccccc1`, the inhibition is 16.9%.

`O=C(N/N=C/c1cccnc1)c1cc2ccccc2cc1O`: the inhibition is 63.4% (active).

As for `O=C(C1CCCN(S(=O)(=O)c2ccc([N+](=O)[O-])cc2)C1)N1CCCCC1` (configuration not stated), the inhibition is 3.89%.

Take `Cc1ccc(S(=O)(=O)N2CCN=C2SCc2c(F)cccc2Cl)cc1`: the inhibition is 11.2%.

`COCCN(CCOC)c1nc(N)c2c(N)nc3c(c2c1C#N)CC(=O)N3Cc1ccc(Cl)cc1`: the inhibition is 47.7% (active).

With `CC(C)Oc1ccc(Oc2ccc(C(F)(F)F)cn2)cc1`, the inhibition is 14.7%.

Take `CC(C)n1c(CN2CCN(Cc3ccccc3)CC2)nc2ccccc21`: the inhibition is -13.9%.

In the case of `CCn1nc(C(=O)NNS(=O)(=O)c2cc(/C=C/C(=O)O)cc(OC)c2OC)c2ccccc2c1=O`, the inhibition is 1.44%.

With `NC1=NC[C@@H](Cc2ccc(O)cc2)N1CC1CCCCC1`, the inhibition is 9.91%.

Turning to `CN(CCc1ccccn1)C1CCCN(S(=O)(=O)c2ccccc2Cl)C1` (configuration not stated), the inhibition is -0.19%.

For `CNC[C@H]1Oc2c(NC(=O)C3CCCCC3)cccc2C(=O)N([C@H](C)CO)C[C@@H]1C`, the inhibition is 1.75%.

For the compound `O=C(CCCCCN1C(=O)c2cccc3cccc(c23)C1=O)NCc1ccco1`, the inhibition is 5.95%.
